According to PubChem BioAssay AID1851 (National Center for Advancing Translational Sciences (NCATS), 2009):
In all, about 16,000 compounds went through this assay and about 5,800 (36%) were called active. Inconclusive results (about 23%) are left out. Calls follow the shape of the dose curve; as a rule, active = well fitted curve in the direction sought with a large enough effect; inconclusive = small, poorly fitted or top-dose-only effect, or effect the other way; inactive = no such curve, though single readings can be large or run the other way. The list shows a part of the results.

target: Cytochrome P450 2C19 (Homo sapiens) (UniProt P33261); test: Cytochrome panel assay with activity outcomes; settings: recombinant CYP, pro-luciferin dealkylation, luminescence, p450-cyp2c19; series mostly up to 57.1 µM
Sequence (P33261 whole entry, looked up): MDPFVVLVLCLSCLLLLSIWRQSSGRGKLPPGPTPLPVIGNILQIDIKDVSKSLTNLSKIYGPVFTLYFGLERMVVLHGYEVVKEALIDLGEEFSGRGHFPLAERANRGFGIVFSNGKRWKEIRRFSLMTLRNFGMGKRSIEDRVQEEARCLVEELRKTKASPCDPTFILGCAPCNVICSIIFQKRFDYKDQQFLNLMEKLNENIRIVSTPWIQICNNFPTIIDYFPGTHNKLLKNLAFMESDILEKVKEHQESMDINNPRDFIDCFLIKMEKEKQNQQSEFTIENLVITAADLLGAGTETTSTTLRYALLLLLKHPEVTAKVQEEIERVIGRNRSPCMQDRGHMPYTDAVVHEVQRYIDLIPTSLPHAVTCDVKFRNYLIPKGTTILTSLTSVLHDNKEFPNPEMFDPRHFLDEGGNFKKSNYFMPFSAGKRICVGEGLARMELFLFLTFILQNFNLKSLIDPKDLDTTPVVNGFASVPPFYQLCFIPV
% is scaled to controls: 0 for no effect and ±100 for the full control effect.

AC50, inactive:
CSCCC(NC=C1C(=O)OC(C)(C)OC1=O)C(=O)O (configuration not stated), COc1ccccc1CN1CCCC2(CCN(C(C)=O)CC2)C1, COc1ccc(N2CCN(C(=N)/C(C(C)=O)=C(\C)O)CC2)cc1, COc1ncc2ncc(=O)n(C3CC3)c2n1, O=C(Nc1cccc(OC(=O)c2cccnc2)c1)c1cccnc1, CN1CCN(c2ncc3nc(-c4cc(F)cc(F)c4)c(=O)n(C)c3n2)CC1, Cc1noc(C)c1C(=O)N1CCC2(CC1)CN(c1ccccc1)C2, CC(=O)O[C@]1(C(C)=O)CC[C@@H]2[C@@H]3C=C(Cl)C4=CC(=O)[C@H]5C[C@@H]5[C@]4(C)[C@H]3CC[C@]21C, CCOC(=O)C(NC(C)=O)C(OC(C)=O)c1cccc(N(CCO)CCO)c1 (configuration not stated), COC(Cn1c(C)c(C(C)=O)c(C(C)=O)c1C)OC, Cc1ncc([N+](=O)[O-])n1CCO, O=C(O)c1ccccc1Nc1ccccc1, O=c1c(-c2cccs2)nc2cncnc2n1C1CC1, COc1ccc(N2C(=O)CCC(C(=O)O)C2c2ccc(F)cc2)cc1 (configuration not stated), CNc1cc(-c2c(C)noc2C)ncn1, CC(C)=CCc1c(C)nc2ccccc2c1C(=O)O, C=CC[C@H](N)C(=O)O, CCN(CC)CCOC(=O)c1cc(Cl)c(N)cc1OC, CCOC(=O)C(=CNc1cccc(C)c1C)C(=O)OCC, CNc1ccnc(-c2ccccc2OC)n1, Cc1cnc(CNc2ncncc2-c2cccc(C#N)c2)cn1, CCOC(=O)N1CCN(C(=O)c2cnc3n(c2=O)CCS3)CC1, Cc1ccc(CNC(=O)CCNS(=O)(=O)c2ccc3c(c2)c(=O)n(C)c(=O)n3C)cc1, C[C@@H](C[N+](C)(C)C)OC(N)=O, CC(=O)Oc1ccc(C(c2ccc(OC(C)=O)cc2)c2ccccn2)cc1, N[C@@]1(C(=O)O)CN[C@H](C(=O)O)C1, COCCNC(=O)Cn1cnc2ccc(S(=O)(=O)N3CCC(C)CC3)cc2c1=O, COc1ccc(/C=C(/C#N)C(=O)Nc2cc(C)ccc2C)cc1C(=O)O, CC(C)OC(=O)c1cccc(C(=O)Oc2ccc(Br)cc2)n1, CN(C)c1ncc2nc(-c3ccc(F)cc3)c(=O)n(C[C@H]3CCCO3)c2n1, c1ccc2c(CC3=NCCN3)cccc2c1, CNc1cc(-c2ccccc2CN(C)C)ncn1, COc1ccccc1N1CCN(C[C@@H](C(=O)NC(C)(C)C)c2ccccc2)CC1, COc1ccc(/C(O)=C2/C(=O)C(=O)N(CCN3CCOCC3)C2c2ccc(C)cc2)cc1 (configuration not stated)

AC50, active:
Cc1[nH]nc(Nc2ccccc2)c1[N+](=O)[O-] 14100 nM, COc1ccccc1CCn1c(=O)c(-c2cccs2)nc2cncnc21 2000 nM, COc1ccc(O[C@H]2C=C[C@@H](c3ccccc3)O[C@H]2CO/N=C2/c3cc(OC)ccc3O[C@@H](c3cccc(OC)c3)[C@H]2O)cc1 501 nM, CN1CC(c2ccccc2)C2(COc3ccccc3C2=O)C12C(=O)Nc1ccccc12 (configuration not stated) 1120 nM, CCC(=O)NC(=S)N1CCN(c2ccc([N+](=O)[O-])cc2Cl)CC1 2820 nM, O=c1cnc2cnc(Oc3cccc(Cl)c3)nc2n1Cc1ccc(F)cc1 20000 nM, CCCNC(=S)Nc1ccc(Br)cc1 7940 nM, Cc1ccccc1OCCNC(=O)c1ccccc1Sc1ccccc1C#N 8910 nM, Oc1[nH]c2ccccc2c1/C=N/c1nccs1 14100 nM, CCCCCN=c1ccn(Cc2ccccc2)c2ccccc12 251 nM, NCCSc1nc2ccccc2s1 1580 nM, CCCN1C(=O)/C(=C/c2ccc(C)s2)SC1=Nc1ccc(OC)cc1 11200 nM, COc1cccc(-n2ccnc2SCC(=O)Nc2nccs2)c1 8910 nM, CCCC(=O)Nc1nnc(SCC(=O)NCc2cccs2)s1 14100 nM, COc1ccc(NC(=O)CSc2nnc(C3CC3)n2-c2ccccc2)cc1 20000 nM, COc1ccc(-n2ccnc2SCC(=O)Nc2ccccc2)cc1 4470 nM, CC(=O)Nc1ccc(Nc2ncnc3c2cnn3-c2ccccc2)cc1 2820 nM, Cn1c(SCC(=O)Nc2ccccc2)nc(O)cc1=O 22400 nM, CCn1c(SCC(=O)c2ccc(OC)cc2)nnc1C1CC1 11200 nM, COc1ccc(NC(=O)CSc2ccc3c4c(cccc24)C(=O)c2ccccc2-3)cc1 708 nM, CC(=O)Nc1ccc(NC(=O)CSc2ncnn2-c2ccccc2)cc1 25100 nM, OCCNCCCOc1cccc(Cl)c1Cl 3980 nM, N#Cc1nc(-c2cccs2)oc1NCc1ccccc1 1580 nM, O=C(Cn1c(-c2cscn2)nc2ccccc21)Nc1cc(F)ccc1F 3160 nM, CCCCCC/C(C)=C1/SC(=S)NC1=O 3550 nM, COc1ccc(O[C@H]2C=C[C@@H](c3ccccc3)O[C@H]2COC(=O)N2CCCCC2)cc1 501 nM, Oc1ccccc1C(Sc1nc2ccccc2s1)Sc1nc2ccccc2s1 3160 nM, O=C(CSc1nnnn1-c1ccccc1)NCc1cccs1 891 nM, CN(C)S(=O)(=O)c1cc([N+](=O)[O-])ccc1N1CCCCCC1 5010 nM, COC(=O)c1ccc(CSc2nc3cc(Cl)ccc3s2)o1 3160 nM, Nc1nonc1-c1nc2ccccc2n1Cc1ccc(F)cc1Cl 79.4 nM, COc1ccccc1CNc1cc(-c2ccccc2C)ncn1 1000 nM, Clc1ccc(Cn2c(-c3cccnc3Cl)nc3ccccc32)c(Cl)c1 891 nM, CCOc1ccc(C(Nc2ccc(C)cc2)P2(=O)OCC(C)(C)CO2)cc1 (configuration not stated) 25100 nM, CN(C/C=C\c1ccccc1)Cc1cccc2ccccc12 501 nM, N#C/C(=C\c1cc([N+](=O)[O-])c(N2CCCCC2)cc1N1CCCCC1)c1nn(-c2ccccc2)c(N)c1C#N 282 nM, O=C(c1ccc(Br)cc1)c1cc([N+](=O)[O-])ccc1N1CCCCC1 1260 nM, Cc1ccc(-c2cccc(OC(=O)c3ccccc3F)c2)cc1 2510 nM, Cc1ccc(CONC(=O)/N=C/N(C)C)cc1 4470 nM, Clc1ccc(Sc2ccc(/C=N/n3cnnc3)o2)cc1 2820 nM, CCN(CC)CC#CCC(C)(c1ccccc1)c1ccccc1 447 nM, CCc1ccc(OCC(=O)NNC(=O)CSc2ncnc3sc(C)c(C)c23)cc1 11200 nM, CCN(CC)S(=O)(=O)c1ccc(OC)c(NC(=O)CSc2ccccc2)c1 11200 nM, CN(Cc1cccc2ccccc12)Cc1cccc2ccccc12 1580 nM, Cc1cc(N2CCOCC2)ccc1/C=C1\SC(=O)N(C(C)C)C1=O 10000 nM, C=CCn1c(SCC(=O)N2CCc3ccccc3C2)nc2ccccc2c1=O 1580 nM

activity, negative = inhibition, inactive:
O=C(O)[C@@H](O)c1ccc(F)cc1 10.1% [at 11.4 µM], C=CC[C@@H]1C=C[C@@H](O/N=C\C[C@@H]2C=C[C@H](OC(C)=O)[C@H](COC(C)=O)O2)[C@@H](CO)O1 17.2% [at 11.4 µM], CS(=O)(=O)Nc1ccc(Nc2c3ccccc3nc3ccccc23)cc1 -0.835% [at 11.4 µM], CCOC(=O)CCN1C(=O)[C@H]2[C@H]3[C@H](O)[C@H](O)C/C(=N/OC[C@@H](O)COCc4ccco4)[C@@H]3CC[C@@H]2C1=O 40.5% [at 11.4 µM], O=C(O)[C@@H]1[C@@H]2C[C@@H]3[C@@H](OC(=O)[C@@H]31)[C@H]2Br -11.8% [at 11.4 µM], O=C(O)c1ccccc1-c1ccccc1C(=O)Nc1ccc2c(c1)Cc1cc(F)ccc1-2 -34% [at 11.4 µM], S=C(S)NCCCn1ccnc1 -30% [at 11.4 µM], CO[C@H]1COC(=O)C/C=C\[C@H](C)COC(=O)[C@@H](C)NC(=O)C/C=C\[C@@H]1C -31.5% [at 11.4 µM], COC(=O)[C@@H]1[C@@H]2C[C@H]3c4[nH]c5ccccc5c4CCN3C[C@@H]2CC[C@@H]1OS(=O)(=O)O -2.78% [at 11.4 µM], CCC(=O)O[C@@]1(C(=O)SCF)[C@@H](C)C[C@H]2[C@@H]3C[C@@H](F)C4=CC(=O)C=C[C@@]4(C)[C@]3(F)[C@@H](O)C[C@]21C -19.8% [at 25.6 µM], O=C(O)CNC(=O)c1ccccc1O 26.9% [at 11.4 µM], CN(C)CCCN=c1c2ccccc2n(C)c2[nH]c(=O)n(C)c(=O)c12 31% [at 11.4 µM], NC(N)=N[C@@H]1C(O)[C@H](N=C(N)N)[C@@H](O)C(O)[C@H]1O (some centres not stated) 12.7% [at 11.4 µM], CC(C)(C)N1C(=O)[C@H]2[C@H]3[C@H](O)[C@H](O)C/C(=N/NC(=O)OCc4ccccc4)[C@H]3CC[C@@H]2C1=O 41% [at 11.4 µM], CN1C[C@H](c2ccccc2)C(O)([C@]2(c3ccccc3)CN(C)C[C@@H](c3ccccc3)C2=O)[C@H](c2ccccc2)C1 (some centres not stated) 7.29% [at 11.4 µM], COc1cccc([C@H](O)Cn2cc(-c3ccc(CON=C(C)C)cc3)nn2)c1 6.04% [at 11.4 µM], Cc1ncc(COP(=O)(O)O)c(C)c1O 11.9% [at 11.4 µM], C(=Nc1cnc2ccccc2c1)c1ccc2ccccc2n1 34% [at 11.4 µM], Nc1nc(N)nc(CCCc2nc(N)nc(N)n2)n1 103% [at 11.4 µM], CCOc1ccc2c(ccc(/C=C\c3cc(C)c4cccnc4c3O)[n+]2C)c1 27.7% [at 11.4 µM], c1cncc(CNCc2cccnc2)c1 5.45% [at 11.4 µM], O=C(O)CCCc1ccc2ccccc2c1 0.826% [at 11.4 µM]
